We go through 58 compounds from PubChem BioAssay AID492964 (The Scripps Research Institute Molecular Screening Center, 2010).

The campaign covered roughly 1,800 compounds. About 880 (49%) were called active. The set was probably picked from earlier hits. These entries were drawn from the full list. A number with no mark means an inactive call. Cut-off read from the data, not from the text of the source: active = inhibition above about 55%; inactive = the rest.

For orientation: inhibition means the drop in the measured response relative to a control, in per cent.

The target in the assay is Orexin/Hypocretin receptor type 1 (Homo sapiens) (UniProt O43613). As to the kind of experiment: OX1R (HCRTR1) antagonists, confirmation, cell-based, HTRF (AID 492964).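 Note: CHO cells expressing OX1R stimulated with orexin A at about EC80; 0% = agonist challenge alone and 100% = reference antagonist.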 The note with it: OX1R-expressing cells, HTRF antagonist assay; at 6.6 µM; hits give high values. A general note: In TR-FRET formats the signal depends on donor and acceptor labels being close together.
Sequence of Orexin/Hypocretin receptor type 1 (Homo sapiens) (O43613 whole entry, looked up): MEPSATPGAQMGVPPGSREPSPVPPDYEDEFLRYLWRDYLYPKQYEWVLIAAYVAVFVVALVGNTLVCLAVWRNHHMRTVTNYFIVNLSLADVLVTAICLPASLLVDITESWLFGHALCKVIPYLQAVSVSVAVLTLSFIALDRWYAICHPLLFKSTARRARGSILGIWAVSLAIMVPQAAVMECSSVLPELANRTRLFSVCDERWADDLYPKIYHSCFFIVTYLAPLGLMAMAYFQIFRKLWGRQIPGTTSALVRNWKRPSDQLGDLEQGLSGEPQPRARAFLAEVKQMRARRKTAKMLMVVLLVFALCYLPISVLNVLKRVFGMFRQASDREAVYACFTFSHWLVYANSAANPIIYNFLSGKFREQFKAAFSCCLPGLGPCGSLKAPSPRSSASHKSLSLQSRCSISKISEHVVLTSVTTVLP
On to `COc1cccc(/C=N/NC(=O)c2[nH]nc3c2CCc2ccccc2-3)c1O`, for which the inhibition is 55% (active).
To `COc1ccc(CCn2c(NCCCN3CCOCC3)nc3c2c(=O)[nH]c(=O)n3C)cc1` belongs 15.3%; to `COc1cc2ccccc2cc1C(=O)Nc1ccc(N2CCOCC2)cc1`, 56.8% (active); to `S=c1[nH]nc(-c2cc(-c3ccccc3)n[nH]2)n1/N=C/c1c2ccccc2cc2ccccc12`, 60% (active).
The result for `Cc1ccc(Nc2nc(CSc3nnnn3-c3ccccc3)cc(=O)[nH]2)cc1` reads 22.3%; that for `O=C(NC(Cc1c[nH]c2ccccc12)C(=O)N/N=C/c1ccc(Br)cc1)c1cccs1` (stereo not drawn), 81.2% (active); that for `CC(C)(C)NC(=O)Cn1cnc2cc([N+](=O)[O-])ccc2c1=O`, 43.3%.
As for `COc1ccc(S(=O)(=O)NC(C)c2ccccc2)cc1C(=O)N1CCCCC1` (stereo not drawn), the inhibition is 72.9% (active).
With `CCOc1cc(/C=C(\C#N)c2nc(-c3cccs3)c(NC(C)=O)s2)ccc1O`, the inhibition was 73.3% (active).
As to `Cn1cnnc1Sc1ccc(S(C)(=O)=O)cc1[N+](=O)[O-]`, the inhibition is 42.5%.
To `Cc1ccc([C@@H]2CC=C(C(=O)O)[C@H](c3cccc(Cl)c3)N2S(=O)(=O)c2ccc(C)cc2)cc1` belongs 82.8% (active); to `O=C(Nc1ccc2sc3ccccc3c(=O)c2c1)c1ccccc1Cl`, 95.8% (active); to `COc1cccc(/C=C/c2ccc3ccccc3n2)c1OC(C)=O`, 37.3%.
Turning to `Cc1cc(C(=O)NC2CCCc3c2cnn3-c2cccc(C)c2C)c(C)o1` (stereo not drawn), the inhibition was 63.8% (active).
For the compound `O=C(NCc1ccco1)C1CCCN(S(=O)(=O)c2cccc3nonc23)C1` (stereo not drawn), the inhibition is 16.2%.
With `N#C/C(=C1\CCCN1)c1nc(-c2ccccc2)cs1`, the inhibition was 94% (active).
In the case of `COC(=O)N/N=C/c1c[n+]([O-])c2ccccc2[n+]1[O-]`, the inhibition is 69.1% (active).
As to `Cc1cc(=O)oc(C)c1C(=O)NCCN(C)Cc1ccccc1`, the inhibition is 12.3%.
On to `Cc1cc(-c2ccc(C)c(S(=O)(=O)NC(C)Cc3ccco3)c2)on1` (stereo not drawn), for which the inhibition was 30.2%.
The result for `COc1ccc(N(C)C(=O)CCS(=O)(=O)c2cccc3nsnc23)cc1` reads 38.3%; that for `Cc1ccccc1S(=O)(=O)N1[C@@H](c2cccc(Cl)c2)C(C(=O)O)=CC[C@H]1c1ccc(Cl)cc1`, 87.4% (active); that for `O=C(O)CCC(=O)Nc1nc2ccc([N+](=O)[O-])cc2s1`, 50.8%.
Take `C/C(N)=C(/C#N)C(=O)COC(=O)c1cc(-c2ccc(C)cc2)nc2ccccc12`: the inhibition is 27.5%.
To `CCn1c(SCC(=O)c2ccc3ccccc3c2)nnc1-c1cccs1` belongs 81.2% (active); to `COC(=O)c1sccc1NC(=O)CSc1ccccc1NS(=O)(=O)c1cc(Cl)ccc1Cl`, 67.1% (active).
For `CC(=O)Oc1ccc(C(C)=O)c2c1OCCO2`, the inhibition is 19.2%.
The result for `CC(=O)Nc1ccc(Nc2c([N+](=O)[O-])cc(S(C)(=O)=O)cc2[N+](=O)[O-])cc1` reads 46.9%; that for `COCCCNC(=S)NC(=O)c1ccc([N+](=O)[O-])cc1`, 50.2%; that for `Nc1nc(-c2sc3nc4c(cc3c2N)CCCC4)nc(N2CCOCC2)n1`, 94.8% (active).
As to `Cc1cc(C)cc(NC(=O)C2CCCN2S(=O)(=O)c2cccc3cccnc23)c1` (stereo not drawn), the inhibition was 88.2% (active).
`COc1ccc2oc(=O)c(C(=O)NCc3ccccn3)cc2c1`: the inhibition is 35.8%.
The result for `O=C(OC1CCOC1=O)c1ccc(-c2nc3ccccc3s2)s1` (stereo not drawn) reads 98.5% (active); that for `CN1CCN(/N=C/c2ccc(-c3ccc([N+](=O)[O-])cc3)o2)CC1`, 26.4%; that for `COc1cc(C(=S)N2CCOCC2)cc(OC)c1OC(=O)c1ccc([N+](=O)[O-])cc1[N+](=O)[O-]`, 88.1% (active).
With `CC(=O)c1cccc(NC(=O)C2CCCN2S(=O)(=O)c2cccc3nsnc23)c1` (stereo not drawn), the inhibition was 101% (active).
`COc1ccc2sc(-c3ccc(N(C)C)cc3)c(C#CCO)c2c1`: the inhibition is 62.2% (active).
Turning to `COc1cccc(C(=O)NC(=O)Nc2nc(C)cc(C(F)(F)F)n2)c1`, the inhibition was 57.7% (active).
The result for `Nc1[nH][nH]c(=O)c1N=Nc1ccc2c(c1)OCO2` reads 34.5%.
As for `NS(=O)(=O)c1ccc(CCNC(=O)c2ccc([N+](=O)[O-])cc2[N+](=O)[O-])cc1`, the inhibition was 84.6% (active).
To `CCC(=O)N(C)C(c1ccccc1Cl)c1nnnn1-c1c(C)cccc1C` (stereo not drawn) belongs 64% (active); to `CSCCC(NC(=O)c1cc([N+](=O)[O-])cc([N+](=O)[O-])c1)c1nc2ccccc2[nH]1` (stereo not drawn), 46.4%; to `O=C(Nc1ccccc1Cl)/C(Cl)=C(\Cl)S(=O)c1ccccc1` (stereo not drawn), 89.9% (active).
To `O=C(Nc1nnc(C2=COCCO2)o1)c1ccc([N+](=O)[O-])s1` belongs 49.7%.
The result for `COc1ccc2[nH]c(=O)c(CNc3ccc(C)c(C)c3)cc2c1` reads 31.3%; that for `COC(=O)CNC(=O)c1ccc2c(c1)S(=O)(=O)c1ccccc1C2=O`, 63% (active); that for `O=C(c1ccncc1)c1ccc([N+](=O)[O-])cc1`, 53.2%.
On to `Cn1c(N)c(C(=O)COC(=O)c2ccc3ccccc3c2)c(=O)n(C)c1=O`, for which the inhibition was 63.3% (active).
The result for `Cc1c(/C=N\NC(=O)c2cc3ccccc3o2)c2ccccc2n1C` reads 83.1% (active); that for `O=C(/C=C/c1ccco1)Nc1cccc(-c2nc3ccccc3[nH]2)c1`, 59% (active); that for `Cc1cccc(NC(=O)Nc2cccc(Oc3c(F)c(F)c(F)c(F)c3F)c2)c1`, 35.4%.
The result for `O=C(Nc1nnc(-c2ccccc2)o1)c1cc(-c2cccs2)nc2ccccc12` reads 75.6% (active).
Take `CC(C)CC[n+]1ccn(C2=C([O-])c3ccccc3C(=O)/C2=N\S(=O)(=O)c2ccccc2)c1`: the inhibition is 51.6%.
Consider `O=C(CN1C(=O)c2cccc3cccc(c23)C1=O)N1CCCCC1`, for which the inhibition was 33.8%.
For `COc1cccc(N=c2oc3c(C)ncc(CO)c3cc2C(N)=O)c1`, the inhibition was 51.7%.
To `O=C(Cc1ccccc1)N1CCN(S(=O)(=O)c2ccc([N+](=O)[O-])cc2)CC1` belongs 61.2% (active); to `Nc1ccc2nc3c(=O)[nH]c(=S)[nH]c3nc2c1`, 47.3%.
The result for `COc1cc(OC)c(NC(=O)c2ccc(Br)o2)cc1Cl` reads 66.4% (active); that for `C[n+]1ccccc1C1CCCC/C1=N\Nc1ccc([N+](=O)[O-])cc1[N+](=O)[O-]` (stereo not drawn), 35.2%.
